For test [1], the target named is Progesterone receptor (Homo sapiens) (UniProt P06401). The experiment in a line: qHTS assay to identify small molecule agonists of the progesterone receptor (PR) signaling pathway (AID 1346784; calls by dose curve; note: % is set by controls: 0 for no effect and ±100 for the full control effect; nearly all actives have a fitted effect of over 30% in size). The method, boiled down: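 Compounds were tested for PR agonism in HEK 293T cells bearing a beta-lactamase gene under UAS control. Treatment lasted 16 hr at 37C; signal came from fluorescence of a FRET substrate.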

For test [2] the target is unchanged. Nature of the test: qHTS assay to identify small molecule antagonists of the progesterone receptor (PR) signaling pathway (AID 1346795; active = well fitted inhibition curve with a large enough effect in the signal ratio in the repeat runs, not every such curve was filed as active; the % refers to the signal ratio; note: potency is the fitted concentration of half-maximal effect). In a few lines:
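In HEK293T cells bearing the PR-UAS-bla reporter, compound effects on promegestone-driven (1 nM) beta-lactamase expression are assessed after 16 hr using a fluorescent FRET substrate incubated 2 hr at room temperature.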

Test [3] can be described thus: qHTS assay to identify small molecule agonists of the progesterone receptor (PR) signaling pathway - cell viability counter screen (AID 1346799; calls by dose curve; note: % is set by controls: 0 for no effect and ±100 for the full control effect; nearly all actives have a fitted effect of over 45% in size). In a few lines: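 Here, 3,000 PR-UAS-bla HEK293T cells per well were treated with compounds for 16 hr after a 6 hr preincubation at 37C and 5% CO2; cell viability is the CellTiter-Glo luminescence signal.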
Test [4] can be described thus: qHTS assay to identify small molecule antagonists of the TGF-beta/Smad signaling pathway - cell viability counter screen (AID 1346824). Note: % is set by controls: 0 for no effect and ±100 for the full control effect; nearly all actives have a fitted effect of over 50% in size. In a few lines: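 SBE-bla HEK 293T cells were plated overnight at 37 C, then given compounds in DMSO plus TGF-beta1 (added as 0.25 ng/mL solution) for 5 hr. After the bla read, CellTiter-Glo was added to the same wells and luminescence read after 30 min at room temperature.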

The nature of test [5]: qHTS assay to identify small molecule agonists of the TGF-beta/Smad signaling pathway - cell viability counter screen (AID 1346829). Note: top concentration of the series differs between compounds; % is set by controls: 0 for no effect and ±100 for the full control effect; nearly all actives have a fitted effect of over 45% in size. In a few lines:
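In parallel with the Smad reporter read, viability of HEK 293T cells stably carrying SBE-bla is quantified by ATP luminescence following 5 hr compound treatment.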

The target of test [6] is Thyrotropin-releasing hormone receptor (Homo sapiens) (UniProt P34981). Nature of the test: qHTS assay to identify small molecule antagonists of the thyrotropin-releasing hormone receptor (TRHR) signaling pathway (AID 1346877; active = well fitted inhibition curve with a large enough effect in the repeat runs, not every such curve was filed as active; note: series mostly up to about 51 µM; % is set by controls: 0 for no effect and ±100 for the full control effect). In a few lines:
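Antagonism is measured as suppression of the calcium response to 1 nM TRH in TRHR-HEK293 cells that have been dye-loaded for 2 h at 37 °C after overnight plating. Each compound is tested at 15 concentrations in triplicate.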

For test [7] the target is unchanged. The experiment in a line: qHTS assay to identify small molecule agonists of the thyrotropin-releasing hormone receptor (TRHR) signaling pathway (AID 1346891; calls by dose curve; note: series mostly up to about 58 µM; % is set by controls: 0 for no effect and ±100 for the full control effect). The method, boiled down: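 Screening of agonists relied on calcium signalling in HEK293 cells expressing human TRHR: dye loading 2 h at 37 °C preceded compound addition and a 3-min fluorescence time course.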

The nature of test [8]: Human pregnane X receptor (PXR) small molecule agonists, qHTS cell viability counter screen (AID 1346977). Note: % is set by controls: 0 for no effect and ±100 for the full control effect; nearly all actives have a fitted effect of over 50% in size. In a few lines:
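Tox21 qHTS format; PXR-Luc HepG2, 2,000/well, charcoal-stripped FBS 5%. Cpd exposure 24hr. Read: CellTiter-Fluor fluorescence, multiplexed with luciferase.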

Test [9] can be described thus: Caspase-3/7 induction in CHO-K1 cells by small molecules, qHTS cell viability counter screen (AID 1346979). Note: % is set by controls: 0 for no effect and ±100 for the full control effect; nearly all actives have a fitted effect of over 35% in size. The method, boiled down:
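CellTiter-Fluor viability check, qHTS format: wild-type CHO-K1, 16hr compound treatment, 1hr reagent incubation, fluorescence read.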

A short description of test [10]: Caspase-3/7 induction in CHO-K1 cells by small molecules, qHTS assay (AID 1346980). Note: % is set by controls: 0 for no effect and ±100 for the full control effect; nearly all actives have a fitted effect of over 15% in size. The method, boiled down:
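Wild-type cells were seeded at 1,500 per well and settled 5 hr at 37 C, 5% CO2, then exposed to DMSO-dissolved compounds for 17 hr. Caspase-Glo 3/7 reagent was added, and luminescence was read after 30min at room temperature.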

A short description of test [11]: Caspase-3/7 induction in HepG2 cells by small molecules, qHTS cell viability counter screen (AID 1346981). Note: series mostly up to about 92 µM; % is set by controls: 0 for no effect and ±100 for the full control effect; nearly all actives have a fitted effect of over 30% in size. The method, boiled down:
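Cell viability is measured as a cytotoxicity counter screen alongside the Caspase-Glo 3/7 readout in identical wells. Wild-type HepG2 cells are treated with test compounds for 16 hr at 37 C before CellTiter-Fluor addition and a 1-hr incubation.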

Test [12] concerns the target Nuclear receptor subfamily 1 group I member 2 (Homo sapiens) (UniProt O75469). The experiment in a line: Human pregnane X receptor (PXR) small molecule agonists, qHTS assay (AID 1346982). Note: % is set by controls: 0 for no effect and ±100 for the full control effect; nearly all actives have a fitted effect of over 35% in size. In a few lines: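 Cells: HepG2 stably carrying PXR-Luc. Medium held 5% charcoal-stripped FBS. Compounds in DMSO added after 5 hr plating, incubated 24 hr, then luminescence quantified with ONE-Glo.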

Test [13] deals with Cytochrome P450 2D6 (Homo sapiens) (UniProt P10635). The experiment in a line: Cytochrome P450 Family 2 Subfamily D Member 6 (CYP2D6) small molecule antagonists: luciferase reporter qHTS assay (AID 1671196). Note: nearly all actives have a fitted effect of over 50% in size. Note: potency is the fitted concentration of half-maximal effect. The method, boiled down:
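Enzyme and proluciferin substrate were first combined with test chemical for 10 min at room temperature. Adding NADPH regeneration solution started a 1 h reaction, stopped with luciferin detection reagent and read by luminescence 20 min later.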

Test [14] addresses Cytochrome P450 2C19 (Homo sapiens) (UniProt P33261). Nature of the test: Cytochrome P450 Family 2 Subfamily C Member 19 (CYP2C19) small molecule antagonists: luciferase reporter qHTS assay (AID 1671197). Note: nearly all actives have a fitted effect of over 65% in size. Note: potency is the fitted concentration of half-maximal effect. The method, boiled down: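 Compounds were tested on CYP2C19 activity via proluciferin conversion to luciferin. The 37C, 1 h reaction followed NADPH addition; detection reagent stopped it.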

Test [15] in a line: qHTS assay to identify small molecule antagonists of the progesterone receptor (PR) signaling pathway - cell viability counter screen (AID 1346798). Note: series mostly up to about 92 µM; % is set by controls: 0 for no effect and ±100 for the full control effect; nearly all actives have a fitted effect of over 50% in size. In a few lines:
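Following a 4 hr attachment, PR-UAS-bla HEK293T cells in charcoal-stripped FBS medium were exposed to compounds with R5020 for 16 hr; CellTiter-Glo was added and luminescence read after 30 min at room temperature.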

Test [16] can be described thus: qHTS assay to identify small molecule agonists of the TGF-beta/Smad signaling pathway (AID 1346859; active = well fitted activation curve with a large enough effect in the signal ratio in the repeat runs, not every such curve was filed as active; the % refers to the signal ratio; note: series mostly up to about 77 µM; % is set by controls: 0 for no effect and ±100 for the full control effect). In a few lines: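 Each well held 4,000 SBE-bla HEK 293T cells incubated overnight before compound addition; 5 hr later the cleavable FRET substrate went on for 2 hr at room temperature, and fluorescence was read at two emissions.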
A short description of test [17]: Caspase-3/7 induction in HepG2 cells by small molecules, qHTS assay (AID 1346978). Note: % is set by controls: 0 for no effect and ±100 for the full control effect; nearly all actives have a fitted effect of over 15% in size. The method, boiled down:
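Wild-type HepG2 cells (2,000/well) were settled 5 h at 37 C, 5% CO2, then exposed to compounds in DMSO for 17 h. Caspase-3/7 activity was read by luminescence 30 min after adding Caspase-Glo 3/7 reagent at room temperature.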

Test [18] deals with Nuclear receptor subfamily 1 group I member 2 (Rattus norvegicus) (UniProt Q9R1A7). The experiment in a line: Rat pregnane X receptor (rPXR) activation by small molecules, qHTS assay (AID 1346983). Note: % is set by controls: 0 for no effect and ±100 for the full control effect; nearly all actives have a fitted effect of over 20% in size. Particulars: rPXR luciferase reporter cells, One-Glo luminescence, 24 h; hits give high values. The method, boiled down:
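Cell-based rPXR luciferase reporter assay, 2,000 cells per well, rested 5hr at 37 C before compound addition in DMSO, then 24 hr at 37 C. One-Glo reagent was added and luminescence read after 30 min at room temperature.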

Test [19] addresses Nuclear receptor subfamily 1 group I member 2 (Homo sapiens) (UniProt O75469). The experiment in a line: CYP3A4 induction through human pregnane X receptor (PXR) by small molecules, qHTS assay (AID 1346984). Note: potency is the fitted concentration of half-maximal effect; nearly all actives have a fitted effect of over 40% in size. The method, boiled down: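 Quantitative HTS in DPX-2 cells, i.e. HepG2 transfected with PXR response element and CYP3A4-promoter luciferase. Compounds in DMSO incubated 24hr at 37C; then P450-Glo CYP3A4 substrate, 3uM final, 3hr; One-Glo luminescence.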

For test [20] the target is unchanged. Nature of the test: Human pregnane X receptor (PXR) activation by small molecules, qHTS assay (AID 1346985). Note: potency is the fitted concentration of half-maximal effect; nearly all actives have a fitted effect of over 40% in size. In a few lines: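 DPX-2 cells (HepG2 co-transfected with a PXR response element and a CYP3A4-promoter luciferase construct) were seeded at 2,000 per well, rested 5 hr at 37C, then exposed to DMSO-dissolved compounds for 24 hr. Activation was read as luciferase luminescence.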

Unmarked numbers belong to inactive results. Records with an inconclusive call do not appear. Active and inactive are the calls of the source. Unless noted, calls come from the whole dose curve; as a rule, active = well fitted curve in the direction sought with a large enough effect in the repeat runs; inconclusive = weak or mixed curves; inactive = no such curve, though single readings can be large; an effect the other way counts as inactive or inconclusive.

Sequence of Cytochrome P450 2D6 (Homo sapiens) (P10635 whole entry, looked up): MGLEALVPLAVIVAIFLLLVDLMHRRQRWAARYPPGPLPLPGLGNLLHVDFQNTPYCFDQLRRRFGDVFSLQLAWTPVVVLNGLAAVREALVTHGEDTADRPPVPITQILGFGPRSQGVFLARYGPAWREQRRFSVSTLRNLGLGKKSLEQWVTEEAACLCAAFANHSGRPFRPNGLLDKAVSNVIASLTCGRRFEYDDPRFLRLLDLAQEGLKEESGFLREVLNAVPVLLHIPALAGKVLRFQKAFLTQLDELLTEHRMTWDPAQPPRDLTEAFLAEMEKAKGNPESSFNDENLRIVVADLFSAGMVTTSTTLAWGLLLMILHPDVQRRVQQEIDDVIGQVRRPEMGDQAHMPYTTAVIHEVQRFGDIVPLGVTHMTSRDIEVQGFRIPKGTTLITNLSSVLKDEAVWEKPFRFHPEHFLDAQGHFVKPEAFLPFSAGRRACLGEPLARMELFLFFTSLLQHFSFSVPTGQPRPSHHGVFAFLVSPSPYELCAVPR
Sequence of Cytochrome P450 2C19 (Homo sapiens) (P33261 whole entry, looked up): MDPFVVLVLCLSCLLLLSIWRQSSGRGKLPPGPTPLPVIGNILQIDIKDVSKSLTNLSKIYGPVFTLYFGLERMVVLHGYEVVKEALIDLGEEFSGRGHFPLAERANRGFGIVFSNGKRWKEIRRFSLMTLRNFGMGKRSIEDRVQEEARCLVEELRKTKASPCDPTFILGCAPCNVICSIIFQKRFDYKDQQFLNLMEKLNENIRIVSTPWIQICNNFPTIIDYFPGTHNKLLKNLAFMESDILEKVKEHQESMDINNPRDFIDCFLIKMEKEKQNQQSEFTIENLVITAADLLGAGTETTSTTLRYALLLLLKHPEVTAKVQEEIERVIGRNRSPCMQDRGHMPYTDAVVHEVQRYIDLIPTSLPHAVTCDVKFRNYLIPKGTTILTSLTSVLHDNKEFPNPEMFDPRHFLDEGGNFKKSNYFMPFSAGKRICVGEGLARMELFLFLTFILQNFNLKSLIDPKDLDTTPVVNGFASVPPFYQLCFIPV
Sequence of Progesterone receptor (Homo sapiens) (P06401 whole entry, looked up): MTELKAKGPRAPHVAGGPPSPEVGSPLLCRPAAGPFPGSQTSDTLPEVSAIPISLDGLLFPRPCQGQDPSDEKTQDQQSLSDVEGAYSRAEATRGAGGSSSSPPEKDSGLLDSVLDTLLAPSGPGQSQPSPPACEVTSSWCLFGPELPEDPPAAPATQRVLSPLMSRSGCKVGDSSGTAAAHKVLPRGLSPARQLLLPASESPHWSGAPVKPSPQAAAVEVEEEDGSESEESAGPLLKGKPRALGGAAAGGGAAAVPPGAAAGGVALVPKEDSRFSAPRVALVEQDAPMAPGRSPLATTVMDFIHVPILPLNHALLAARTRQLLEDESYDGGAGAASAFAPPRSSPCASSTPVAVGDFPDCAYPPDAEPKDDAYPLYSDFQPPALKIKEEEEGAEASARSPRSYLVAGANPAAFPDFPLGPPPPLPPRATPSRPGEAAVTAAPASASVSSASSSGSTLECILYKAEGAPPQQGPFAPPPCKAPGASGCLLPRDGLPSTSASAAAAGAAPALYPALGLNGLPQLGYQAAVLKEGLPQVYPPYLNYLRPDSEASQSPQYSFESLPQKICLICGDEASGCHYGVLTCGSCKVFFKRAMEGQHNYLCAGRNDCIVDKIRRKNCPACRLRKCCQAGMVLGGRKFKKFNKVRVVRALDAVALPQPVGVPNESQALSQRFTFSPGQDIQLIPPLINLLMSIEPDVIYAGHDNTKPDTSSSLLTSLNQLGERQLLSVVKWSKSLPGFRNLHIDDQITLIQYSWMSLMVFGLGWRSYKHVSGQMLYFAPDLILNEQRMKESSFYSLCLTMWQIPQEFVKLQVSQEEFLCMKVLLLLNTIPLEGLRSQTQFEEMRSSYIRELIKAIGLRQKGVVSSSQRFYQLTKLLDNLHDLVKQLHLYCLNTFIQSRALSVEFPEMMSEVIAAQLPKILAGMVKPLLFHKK
Sequence of Nuclear receptor subfamily 1 group I member 2 (Homo sapiens) (O75469 whole entry, looked up): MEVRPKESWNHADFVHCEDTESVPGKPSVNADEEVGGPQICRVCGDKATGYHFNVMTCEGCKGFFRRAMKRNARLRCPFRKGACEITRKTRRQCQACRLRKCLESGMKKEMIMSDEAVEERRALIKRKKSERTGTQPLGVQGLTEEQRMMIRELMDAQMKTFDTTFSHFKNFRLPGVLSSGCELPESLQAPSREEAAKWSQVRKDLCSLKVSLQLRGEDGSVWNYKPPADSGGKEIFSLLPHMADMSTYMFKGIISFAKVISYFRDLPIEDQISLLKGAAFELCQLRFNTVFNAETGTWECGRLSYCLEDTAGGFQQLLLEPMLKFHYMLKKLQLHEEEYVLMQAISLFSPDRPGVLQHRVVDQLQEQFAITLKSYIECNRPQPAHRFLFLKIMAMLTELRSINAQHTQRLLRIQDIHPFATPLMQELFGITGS
Sequence of Thyrotropin-releasing hormone receptor (Homo sapiens) (P34981 whole entry, looked up): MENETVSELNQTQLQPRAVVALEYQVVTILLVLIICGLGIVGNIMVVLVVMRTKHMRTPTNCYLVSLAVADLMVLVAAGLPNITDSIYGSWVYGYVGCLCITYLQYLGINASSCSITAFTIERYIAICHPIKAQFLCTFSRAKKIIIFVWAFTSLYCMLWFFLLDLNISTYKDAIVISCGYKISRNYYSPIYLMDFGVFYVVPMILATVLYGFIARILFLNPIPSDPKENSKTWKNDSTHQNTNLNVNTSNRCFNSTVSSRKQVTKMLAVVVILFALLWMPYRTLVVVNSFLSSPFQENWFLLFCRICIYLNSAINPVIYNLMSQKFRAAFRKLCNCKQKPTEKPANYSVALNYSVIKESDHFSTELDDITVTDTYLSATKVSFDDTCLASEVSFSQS
Sequence of Nuclear receptor subfamily 1 group I member 2 (Rattus norvegicus) (Q9R1A7 whole entry, looked up): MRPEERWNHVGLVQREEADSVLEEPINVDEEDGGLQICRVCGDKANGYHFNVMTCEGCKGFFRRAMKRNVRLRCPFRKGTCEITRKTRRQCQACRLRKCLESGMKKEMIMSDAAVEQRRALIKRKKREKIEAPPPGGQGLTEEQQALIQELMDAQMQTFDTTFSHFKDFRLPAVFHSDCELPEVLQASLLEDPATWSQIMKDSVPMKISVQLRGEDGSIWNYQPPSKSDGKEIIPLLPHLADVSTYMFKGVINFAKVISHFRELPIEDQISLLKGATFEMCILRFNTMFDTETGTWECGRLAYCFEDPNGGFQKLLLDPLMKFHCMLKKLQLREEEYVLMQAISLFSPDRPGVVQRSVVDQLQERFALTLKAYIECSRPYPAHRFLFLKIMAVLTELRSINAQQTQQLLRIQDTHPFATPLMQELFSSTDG

For the molecule `CCc1ccc(C=O)cc1`, the Potency entry in test [1], in test [2], in [3], in [8], in [9] and in [11] was “inactive” in each case. The Potency entry in test [12], in test [13] and in [14] was “inactive” throughout. Besides, the molecule was classed as inactive in test [4], in [5], in test [6], in test [7] and in test [10].

With `CCOCCOC(=O)/C=C/c1ccc(OC)cc1`, the Potency result in test [1], in test [2], in test [15], in test [8], in [17] and in [9] was “inactive” throughout. Moreover, the Potency result in test [11], in test [12] and in test [13] was “inactive” throughout. Moreover, the call in test [4], in test [5], in test [16] and in [10] was inactive. For the same molecule, the Potency in test [14] is 34.7 µM (active).

On to `CC(C)(C)OC(=O)c1ccc(O)cc1`, for which the Potency result in [1], in test [15], in test [8], in [17], in test [9] and in test [11] was “inactive” in each case. The Potency in test [2] is 54.5 µM (active); in test [14], 63.3 µM (active). Besides, the call in test [5], in test [16], in test [6] and in [10] was inactive.

Take `O=C(CCN1CCN(CCO)CC1)N1c2ccccc2Sc2ccc(C(F)(F)F)cc21`: the Potency entry in [1], in test [2], in test [15], in test [8], in [17] and in [9] was “inactive” in each case. In addition, the Potency entry in test [11] and in test [14] was “inactive” each time. For the same molecule, the call in test [4], in test [5], in test [16], in [6], in test [7] and in test [10] was inactive. Moreover, in test [18], the max activation was -2.18%. The Potency in test [19] was 10 µM (active); in test [20] it was 15.8 µM (active).

Regarding `Cc1cccc(OCC(O)CNC(C)(C)C)c1C` (centres undefined), the Potency entry in test [1], in test [2], in test [3], in [8], in test [17] and in test [9] was “inactive” each time. In addition, the Potency result in test [11] and in test [14] was “inactive” each time. For the same molecule, the molecule was classed as inactive in [4], in test [5], in test [16], in test [6] and in test [10]. Moreover, the Potency in test [13] was 13.8 µM (active).

Regarding `Cc1cc(C(C)(C)C)c(O)c(C)c1CC1=NCCN1`, the Potency entry in test [1], in [2], in [15], in [8], in test [17] and in [9] was “inactive” in each case. Besides, the Potency entry in [11] and in test [14] was “inactive” in each case. Further, the molecule was classed as inactive in [4], in [5], in test [16], in [7] and in [10].

Take `CCCOC(OCCC)OCCC`: the Potency entry in test [1], in test [2], in test [3], in test [8], in [17] and in test [9] was “inactive” throughout. The Potency entry in test [11], in test [12] and in test [14] was “inactive” in each case. For the same molecule, the molecule was called inactive in test [4], in test [5], in test [16] and in test [10].

For `C=C(C)C1CCC(C)(O)CC1` (centres undefined), the Potency result in test [1], in test [2], in [3], in test [8], in test [17] and in test [9] was “inactive” throughout. The Potency entry in [11], in [13] and in test [14] was “inactive” in each case. Further, the result in test [5], in test [16], in test [6], in test [7] and in [10] was inactive.

On to `CC(=O)Nc1ccc(S(=O)(=O)Cl)cc1`, for which the Potency result in test [1], in test [2], in [3], in [8], in test [17] and in test [9] was “inactive” throughout. Further, the Potency result in [11], in test [12] and in test [13] was “inactive” in each case. Also, the outcome in test [5], in [6], in test [7] and in [10] was inactive.

The values above are taken from PubChem BioAssay (Tox21).
